This is a sample that favours compounds with a hit; in the whole collection about 1.8% have one here.
PME-1 primary: PME-1 (human) inhibition; Q9Y570; recombinant PME-1, FP-Rh probe fluorescence polarization; inhibition, % at 5.9 µM; 0.53% of 320,000 active; AID 2130;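 active means inhibition above the campaign mean of all compounds plus 3 SD, cut at about 26% in these data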;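 further: competitive labeling of PME-1 active site by serine hydrolase directed probe; 0% = PME-1 with DMSO and 100% = wells lacking PME-1 enzyme; inhibitors block probe labeling so polarization falls and inhibition rises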
GSTO1 counter: GSTO1 inhibition, counter-screen for RBBP9 inhibitors | recombinant GSTO1, activity-based probe fluorescence polarization | inhibition, % at 5.96 µM | AID 1974 | P78417 | 1.1% of 300,000 active;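 active means inhibition above the campaign mean inhibition plus 3 SD, cut at about 35% in these data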;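 further: 0% = GSTO1-1 with DMSO and 100% = wells lacking GSTO1-1 enzyme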
Target sequence (P78417 whole entry, looked up): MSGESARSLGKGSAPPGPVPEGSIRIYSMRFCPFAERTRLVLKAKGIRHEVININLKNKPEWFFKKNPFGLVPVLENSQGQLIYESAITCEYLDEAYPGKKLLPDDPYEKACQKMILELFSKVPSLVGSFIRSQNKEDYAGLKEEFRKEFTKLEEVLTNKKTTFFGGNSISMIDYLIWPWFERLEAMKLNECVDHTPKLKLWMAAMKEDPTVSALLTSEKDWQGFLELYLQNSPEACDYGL
LYPLA2 inh: LYPLA2 (human) inhibition in PME1 counter-screen; O95372; recombinant LYPLA2, FP-Rh probe fluorescence polarization; inhibition, % at 5.9 µM; 0.38% of 320,000 active; AID 2177;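 active means inhibition above the screen-wide mean plus 3 SD, limit set per campaign, cut at about 26% in these data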;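 further: 0% = LYPLA2 with DMSO and 100% = wells lacking LYPLA2 enzyme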
Target sequence (O95372 whole entry, looked up): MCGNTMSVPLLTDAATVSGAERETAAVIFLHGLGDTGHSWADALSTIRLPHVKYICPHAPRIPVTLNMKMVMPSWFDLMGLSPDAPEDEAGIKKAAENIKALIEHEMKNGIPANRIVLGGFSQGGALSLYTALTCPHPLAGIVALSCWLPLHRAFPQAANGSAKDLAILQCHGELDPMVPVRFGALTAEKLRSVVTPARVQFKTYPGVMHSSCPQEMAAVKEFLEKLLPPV
LYPLA1 counter: LYPLA1 (human) inhibition in PME1 counter-screen; O75608; recombinant LYPLA1, FP-Rh probe fluorescence polarization; inhibition, % at 5.9 µM; 0.16% of 320,000 active; AID 2174;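 active means inhibition above the mean of all tested compounds plus 3 SD, set per campaign, cut at about 14% in these data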;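 further: inhibitors block serine hydrolase probe labeling of LYPLA1 so polarization falls; 0% = enzyme with DMSO and 100% = wells lacking LYPLA1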
Target sequence (O75608 whole entry, looked up): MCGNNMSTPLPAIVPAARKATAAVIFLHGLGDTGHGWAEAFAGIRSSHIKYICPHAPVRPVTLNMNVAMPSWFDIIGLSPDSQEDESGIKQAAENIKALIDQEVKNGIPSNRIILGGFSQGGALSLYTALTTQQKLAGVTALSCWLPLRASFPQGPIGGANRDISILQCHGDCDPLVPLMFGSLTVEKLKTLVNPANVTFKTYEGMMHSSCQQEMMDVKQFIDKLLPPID
Fam108B counter: blocks mouse Fam108B hydrolase in RBBP9 counter-screen; inhibition, % at 9.51 µM; 0.33% of 300,000 active; recombinant Fam108B, FP-Rh probe fluorescence polarization; AID 1947;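 active means inhibition above the screen mean inhibition plus 3 SD, computed separately per campaign, cut at about 18% in these data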;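 further: inhibitors lower polarization as less probe binds the enzyme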
PAD4 inh: blocks human protein arginine deiminase 4; inhibition, % at 6.36 µM; 0.41% of 330,000 active; recombinant PAD4, RCA probe fluorescence polarization;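 active means percent inhibition above a cutoff equal to the mean of all tested compounds plus 3 SD, cut at about 15% in these data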;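 further: 0% = PAD4 with RCA probe and DMSO and 100% = probe without PAD4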
PAD4 FP conf: confirmation of human PAD4 inhibitors. inhibition, % at 6.36 µM. recombinant PAD4, RCA probe fluorescence polarization. AID 488796. 28% of 1,200 active. shares compounds with PAD4 inh;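 active means mean inhibition across replicates above the hit cutoff set by the earlier primary screen, cut at about 15% in these data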;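 further: inhibitors block active-site labeling by the probe so polarization falls; 0% = PAD4 with probe and DMSO and 100% = probe without PAD4 enzyme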
An asterisk follows results filed as active; nt = no result given.

SMILES | PME-1 primary | GSTO1 counter | LYPLA2 inh | LYPLA1 counter | Fam108B counter | PAD4 inh | PAD4 FP conf
Cc1sc(NC(=O)CSC2=NCCS2)nc1-c1ccccc1 | -9.1 | 0.4 | -5.1 | -3.4 | 3.6 | 19.2* | 17.3*
Cc1cc(=O)oc2cc(NC(=O)c3cccc(S(=O)(=O)N(C)C)c3)ccc12 | -2.5 | -1.5 | -0.2 | -0.5 | -7.9 | -0.6 | nt
Cc1cc(C)cc(NS(=O)(=O)c2c(C(=O)N3CCOCC3)c(C)n(C)c2C)c1 | 4.0 | 3.3 | -1.5 | -0.4 | 3.4 | 2.3 | nt
CN(C)CCCNC(=O)C(=O)NCC1OCCN1S(=O)(=O)c1cc(F)ccc1F (stereo unspecified) | 5.5 | 2.0 | -1.3 | 0.5 | -1.5 | -1.3 | nt
Cc1cc(=O)oc2cc(NC(=O)c3cccc(S(C)(=O)=O)c3)ccc12 | -8.3 | 0.9 | -2.8 | -26.7 | -3.3 | 19.1* | 19.6*
CC(=O)Oc1ccccc1C(=O)OCCN=C1NS(=O)(=O)c2ccccc21 | 7.4 | -0.1 | 2.8 | 0.6 | 2.9 | 3.8 | nt
Cc1ccc2c(c1)N(C(=O)c1ccco1)C(C)(C)c1ssc(=S)c1-2 | 12.2 | -6.2 | 10.1 | 3.1 | 2.7 | 15.8* | 23.6*
Cc1ccc(/C(=N/Nc2nc3ccccc3s2)C2=C(O)c3ccccc3C2=O)cc1 | 8.9 | -17.4 | -0.9 | -3.2 | 10.2 | 42.1* | 16.6*
Cc1cc2nc3c(=O)[nH]c(=S)[nH]c3nc2cc1NC(=O)C(F)(F)F | 9.3 | 8.8 | 5.5 | 0.7 | -0.9 | 41.1* | 39.1*
CC(=O)N(c1ccc2oc(=O)sc2c1)S(=O)(=O)c1ccccc1 | -5.5 | 28.2 | 5.0 | 2.5 | 1.2 | 17.7* | 14.3
Cc1nc2ccc(N)cc2s1 | -4.9 | 7.2 | -1.3 | -1.0 | 2.5 | -0.9 | nt
CN1CCN(CC(=O)N/N=C\c2c[nH]c3ccccc23)CC1 | -0.8 | 2.9 | 9.7 | 5.7 | 0.2 | -2.2 | nt
O=S(=O)(CCSc1nc2ccccc2s1)c1nc2ccccc2s1 | 3.6 | -6.8 | -4.2 | -2.9 | -0.1 | 49.5* | 40.9*
CC(C(=O)O)C(=O)O | -1.0 | 0.4 | -5.7 | -2.7 | -6.0 | 39.2* | 0.7
Cc1ccc(COC(=O)c2nn(C)c(=O)c3ccccc23)cc1 | -4.8 | 10.5 | 3.1 | -0.2 | -1.4 | 25.3* | 2.0
COc1ccc(N2CCN(C3CC(=O)N(Cc4ccccc4)C3=O)CC2)cc1 (stereo unspecified) | 3.6 | 1.3 | 0.3 | -3.3 | 1.9 | -3.6 | nt
Cc1ccc(C)c(-n2sc3ccc(F)cc3c2=O)c1 | 4.0 | nt | 8.8 | 1.3 | nt | 37.6* | 35.1*
O=C(NNC(=O)c1cccs1)c1ccc(Br)cc1 | 4.5 | -1.9 | 3.0 | -2.7 | 2.5 | 3.6 | nt
CC1=NN(c2ccc(Cl)cc2)C(=O)C1 | 7.7 | 36.1* | -4.0 | -1.8 | 2.0 | 30.6* | 3.1
CC(=O)NC1=NN(c2ccccc2)C(=O)C1 | -8.1 | 12.5 | -3.5 | -2.9 | -5.0 | 42.8* | 2.7
Cc1cccc(C(=O)O/N=C(\N)Cc2cccc3ccccc23)c1 | 0.5 | -2.9 | -7.8 | -5.3 | 0.0 | 34.3* | 3.5
COc1ccccc1N1C(=O)CC(Nc2ccc(N3CCOCC3)cc2)C1=O (stereo unspecified) | 0.8 | 4.8 | 4.2 | 2.2 | -1.8 | 24.0* | 1.7
Cc1ccc(C2OC(=O)c3ccccc32)cc1 (stereo unspecified) | -5.5 | 3.4 | 3.9 | 4.0 | 0.3 | -0.8 | nt
Cc1ccc(C(=O)N2CCCC(Nc3ccc(F)cc3)C2)cc1C (stereo unspecified) | 8.2 | 6.6 | -1.0 | 2.1 | 4.5 | -2.0 | nt
CCC1(C(=O)OC)NC(c2ccccc2OC)C2C(=O)N(C)C(=O)C21 (stereo unspecified) | 5.9 | 0.8 | 1.2 | -0.5 | 2.4 | -1.6 | nt
SMILES | PME-1 primary | GSTO1 counter | LYPLA2 inh | LYPLA1 counter | Fam108B counter | PAD4 inh | PAD4 FP conf
Cc1nc2sc(C(=O)Nc3ccccc3Cc3ccccc3)c(C)c2c(=O)[nH]1 | -0.8 | -0.3 | -1.2 | -2.6 | -2.0 | 1.4 | nt
O=C(NCC(=O)N(c1cccc(F)c1)C(C(=O)NC1CCCC1)c1ccncc1)c1cccs1 (stereo unspecified) | -2.9 | 0.0 | -0.2 | -0.9 | 4.2 | 18.3* | -0.2
CN1CCC(N(C)C(=O)c2ccccc2F)CC1 | -4.3 | -3.0 | -5.4 | -5.0 | -0.5 | 0.6 | nt
O=[N+]([O-])c1cc(/C=N/O)ccc1Oc1cccc(Cl)c1 | 14.2 | 1.5 | 8.2 | -5.4 | -2.5 | -2.8 | nt
O=C(Nc1ccccc1)C(=O)Nc1cccnc1 | -2.5 | -11.1 | 8.1 | 3.2 | 1.7 | 17.9* | 5.5
Cc1[nH]n(-c2ccccc2)c(=O)c1C(c1cccc([N+](=O)[O-])c1O)c1c(C)[nH]n(-c2ccccc2)c1=O | 1.6 | 63.8* | 2.3 | -2.2 | 5.8 | 64.4* | -1.0
CCOc1ccc(OCCC(=O)OCC(=O)c2c(N)n(C)c(=O)n(C)c2=O)cc1 | 0.7 | -1.8 | 3.5 | -1.5 | -0.3 | 1.1 | nt
Nn1cnnc1N/N=C/c1ccc(F)cc1 | 3.0 | 18.3 | -1.4 | -0.7 | -3.7 | 40.7* | 2.7
CC(NC(=O)CN1C(=O)NC2(CCCCC2C)C1=O)c1ccccc1 (stereo unspecified) | 0.9 | nt | 3.0 | 0.7 | nt | 0.8 | nt
CCc1cc(=O)oc2c3c(cc(OCC(=O)N[C@H](C(=O)O)[C@H](C)CC)c12)OC(C)(C)CC3 | 2.9 | -3.2 | 6.6 | 3.1 | -3.5 | 2.6 | nt
Cc1ccc(/C=N/Nc2ccc(C(=O)O)cc2)o1 | -3.9 | 11.0 | -0.8 | 2.5 | 2.1 | 0.6 | nt
CSCc1cccc(C(=O)OC(C)C(=O)Nc2c(C)n(C)n(-c3ccccc3)c2=O)c1 (stereo unspecified) | -5.8 | nt | -5.2 | -1.6 | nt | 24.1* | 5.8
Cn1c2ccccc2c2cc(/C=N/NC(=O)c3cc(O)cc(O)c3)ccc21 | 12.1 | -35.2 | -42.6 | -28.8 | 8.3 | -3.6 | nt
CCN(CC)c1nc(N)nc(NS(=O)(=O)c2ccc(Cl)cc2)n1 | -1.0 | 7.1 | 2.8 | 5.4 | -2.6 | 27.0* | 3.8
S=c1nc[nH]c2c1ncn2C1CCCO1 (stereo unspecified) | 1.4 | 1.0 | 3.2 | 1.3 | -0.5 | 6.4 | nt
Cc1cccc(C(=O)N=c2sccn2C)c1[N+](=O)[O-] | 6.3 | 4.8 | 5.9 | 0.1 | 1.0 | 1.8 | nt
CN(c1ccc(C(=O)NCC2CCCO2)cc1)S(C)(=O)=O (stereo unspecified) | 0.8 | 3.9 | 0.1 | 2.0 | -1.3 | 15.0* | 2.4
Oc1ccc(Br)cc1C=Nc1ccc(Cl)cc1 | -3.2 | 0.7 | -1.6 | 0.5 | -2.9 | -2.8 | nt
Cc1nn(-c2ccccc2)c(C)c1C(=O)OCC(=O)N(C)c1c(N)n(Cc2ccccc2)c(=O)[nH]c1=O | 2.7 | 1.3 | -1.0 | -0.8 | -0.6 | -2.0 | nt
O=C1N/C(=C/c2ccc(N3CCOCC3)o2)C(=O)N1c1ccccc1 | -1.2 | 1.3 | 0.6 | -5.3 | 5.8 | 119.3* | 4.1

High-throughput results: PubChem, The Scripps Research Institute Molecular Screening Center
